Assay results from PubChem BioAssay (EPA / NIEHS).
Calls of active or inactive are those of the source. The calls were made as follows: active = hit-call score of the fitted dose curve at least 0.9, where 1 is the maximum; inactive = score below 0.9.

Assays:
[1] = read-out: Matrix Metallopeptidase 1 (MMP1), MMP1 (gene 4312); experiment: BSK_hDFCGF_MMP1: BioMAP Diversity Plus: hDFCGF Assay for Matrix Metallopeptidase 1 (MMP1) Biomarker Activity (AID 2283064); conditions: primary human foreskin fibroblasts; actives raise or lower the signal
Method in brief: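 ELISA read-out of MMP1 from human foreskin fibroblasts (primary skin cells), 24 h post-dose. Gain or loss of signal was fitted bidirectionally versus DMSO negative control; cytotoxicity was checked by SRB in parallel cultures.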

[2] = read-out: Vascular cell adhesion molecule 1 (VCAM1), VCAM1 (gene 7412); experiment: BSK_hDFCGF_VCAM1: BioMAP Diversity Plus: hDFCGF Assay for Vascular cell adhesion molecule 1 (VCAM1) Biomarker Activity (AID 2283065); conditions: primary human foreskin fibroblasts; actives raise or lower the signal
Method in brief: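 Human foreskin fibroblast primary cells dosed with chemical, VCAM-1 measured by ELISA at 24 h. Bidirectional curve fitting relative to DMSO as negative control/baseline.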

[3] = read-out: Plasminogen activator inhibitor-1 (PAI1), SERPINE1 (gene 5054); experiment: BSK_hDFCGF_PAI1: BioMAP Diversity Plus: hDFCGF Assay for Plasminogen activator inhibitor-1 (PAI1) Biomarker Activity (AID 2283066); conditions: primary human foreskin fibroblasts; actives raise or lower the signal
Method in brief: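 PAI-1 levels in human dermal foreskin fibroblasts were quantified by ELISA 24 h after dosing, with gain or loss analysed against DMSO. Overt cytotoxicity was checked by sulforhodamine B total-protein staining in parallel cultures.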

[4] = read-out: Intercellular Adhesion Molecule 1 (ICAM1), ICAM1 (gene 3383); experiment: BSK_KF3CT_ICAM1: BioMAP Diversity Plus: KF3CT Assay for Intercellular Adhesion Molecule 1 (ICAM1) Biomarker Activity (AID 2283067); conditions: primary human keratinocytes with fibroblasts; actives raise or lower the signal
Method in brief: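 Human keratinocyte–foreskin fibroblast co-culture was treated for 24 h. Cell-surface ICAM-1 was quantified by ELISA, fitted bidirectionally relative to DMSO. Cytotoxicity was checked in parallel cultures by SRB total-protein staining.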

[5] = read-out: Interferon-gamma inducible Protein 10 (IP10), CXCL10 (gene 3627); experiment: BSK_KF3CT_IP10: BioMAP Diversity Plus: KF3CT Assay for Interferon-gamma inducible Protein 10 (IP10) Biomarker Activity (AID 2283068); conditions: primary human keratinocytes with fibroblasts; actives raise or lower the signal
Method in brief: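 Signal is secreted/surface IP-10 by ELISA in a human primary skin co-culture of keratinocytes and foreskin fibroblasts, taken 24 h post-dosing; DMSO served as negative control.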

[6] = read-out: Interleukin-1 alpha (IL1a), IL1A (gene 3552); experiment: BSK_KF3CT_IL1a: BioMAP Diversity Plus: KF3CT Assay for Interleukin-1 alpha (IL1a) Biomarker Activity (AID 2283070); conditions: primary human keratinocytes with fibroblasts; actives raise or lower the signal
Method in brief: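 Primary skin co-culture (keratinocytes, foreskin fibroblasts), 24 h exposure; ELISA for IL-1a; bidirectional curve fit vs DMSO.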

[7] = read-out: TIMP metallopeptidase inhibitor 2 (TIMP2), TIMP2 (gene 7077); experiment: BSK_KF3CT_TIMP2: BioMAP Diversity Plus: KF3CT Assay for TIMP metallopeptidase inhibitor 2 (TIMP2) Biomarker Activity (AID 2283071); conditions: primary human keratinocytes with fibroblasts; actives raise or lower the signal
Method in brief: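 TIMP-2 measured by ELISA at 24 h in human keratinocyte/fibroblast primary co-cultures exposed to chemicals. Both increases and decreases were fitted against DMSO. Parallel cultures were stained with SRB for total protein as an overt-cytotoxicity check.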

[8] = read-out: Transforming growth factor beta 1 (TGFb1), TGFB1 (gene 7040); experiment: BSK_KF3CT_TGFb1: BioMAP Diversity Plus: KF3CT Assay for Transforming growth factor beta 1 (TGFb1) Biomarker Activity (AID 2283072); conditions: primary human keratinocytes with fibroblasts; actives raise or lower the signal
Method in brief: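 ELISA quantifies TGF-b1 at 24 h post-dose in a primary human skin co-culture of keratinocytes and fibroblasts, with gain or loss judged against DMSO. Parallel SRB total-protein staining flags overt cytotoxicity.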

[9] = read-out: C-C motif chemokine 2 (Homo sapiens) (UniProt P13500); experiment: BSK_KF3CT_MCP1: BioMAP Diversity Plus: KF3CT Assay for Monocyte Chemoattractant Protein 1 (MCP1/CCL2) Biomarker Activity (AID 2283073); conditions: primary human keratinocytes with fibroblasts; actives raise or lower the signal
Method in brief: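 Human keratinocyte–foreskin fibroblast co-culture; MCP-1 measured by ELISA 24 h after dosing. Bidirectional fit vs DMSO; cytotoxicity tracked by SRB total protein in parallel cultures.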

[10] = read-out: Matrix Metallopeptidase 9 (MMP9), MMP9 (gene 4318); experiment: BSK_KF3CT_MMP9: BioMAP Diversity Plus: KF3CT Assay for Matrix Metallopeptidase 9 (MMP9) Biomarker Activity (AID 2283074); conditions: primary human keratinocytes with fibroblasts; actives raise or lower the signal
Method in brief: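 ELISA read-out of MMP-9 at 24 h post-dosing in a co-culture of human skin keratinocytes and foreskin fibroblasts. Gain or loss of signal was fitted in both directions against DMSO.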

[11] = read-out: urokinase plasminogen activator (uPA), PLAU (gene 5328); experiment: BSK_KF3CT_uPA: BioMAP Diversity Plus: KF3CT Assay for urokinase plasminogen activator (uPA) Biomarker Activity (AID 2283075); conditions: primary human keratinocytes with fibroblasts; actives raise or lower the signal
Method in brief: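 Skin co-culture (keratinocytes + foreskin fibroblasts), human primary; 24 h post-dose; uPA by ELISA; gain/loss fit vs DMSO baseline.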

[12] = read-out: CD40, CD40 (gene 958); experiment: BSK_LPS_CD40: BioMAP Diversity Plus: LPS Assay for CD40 Biomarker Activity (AID 2283076); conditions: primary human HUVEC with PBMC; actives raise or lower the signal
Method in brief: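 HUVEC plus PBMC co-culture stimulated with LPS; CD40 quantified by ELISA 24 h after compound dosing. Fitting was bidirectional relative to DMSO. SRB staining of parallel cultures flagged overt cytotoxicity.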

[13] = read-out: E-selectin (Homo sapiens) (UniProt P16581); experiment: BSK_LPS_Eselectin: BioMAP Diversity Plus: LPS Assay for Eselectin Biomarker Activity (AID 2283077); conditions: primary human HUVEC with PBMC; actives raise or lower the signal
Method in brief: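 Human umbilical vein endothelial cells co-cultured with PBMC under LPS stimulation; cell-surface E-selectin measured by ELISA 24 h after dosing. Change in either direction versus DMSO, with SRB total-protein staining in parallel cultures for cytotoxicity.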

[14] = read-out: Interleukin-8 (IL8), CXCL8 (gene 3576); experiment: BSK_LPS_IL8: BioMAP Diversity Plus: LPS Assay for Interleukin-8 (IL8) Biomarker Activity (AID 2283078); conditions: primary human HUVEC with PBMC; actives raise or lower the signal
Method in brief: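 Human umbilical vein endothelial cells co-cultured with PBMC, LPS-stimulated, exposed to compound for 24 h. IL-8 quantified by ELISA; fitted in both directions against DMSO, with SRB total-protein staining of parallel cultures for cytotoxicity.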

[15] = BSK_LPS_SRB: Viability Assessment in the BioMAP Diversity Plus: LPS Assay (AID 2283079); conditions: primary human HUVEC with PBMC;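 also: total protein by sulforhodamine B absorbance as a cytotoxicity measure; measured one day after compound addition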
Method in brief: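 Co-culture of human umbilical vein endothelial cells and PBMC, read 24 h after dosing. Total protein by 0.1% SRB staining after 10% TCA fixation, absorbance at 560 nm; bidirectional fit against DMSO.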

[16] = read-out: Interleukin-1 alpha (IL1a), IL1A (gene 3552); experiment: BSK_LPS_IL1a: BioMAP Diversity Plus: LPS Assay for Interleukin-1 alpha (IL1a) Biomarker Activity (AID 2283080); conditions: primary human HUVEC with PBMC; actives raise or lower the signal
Method in brief: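 Human umbilical vein endothelial cells co-cultured with PBMC and stimulated with LPS; IL-1a measured by ELISA 24 h after dosing. Bidirectional fitting against DMSO; cytotoxicity checked by SRB staining in parallel cultures.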

[17] = read-out: Monocyte Chemoattractant Protein-1 (MCP1), CCL2 (gene 6347); experiment: BSK_LPS_MCP1: BioMAP Diversity Plus: LPS Assay for Monocyte Chemoattractant Protein-1 (MCP1) Biomarker Activity (AID 2283081); conditions: primary human HUVEC with PBMC; actives raise or lower the signal;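 as to AC50: secreted MCP-1 protein quantified by ELISA in culture supernatant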
Method in brief: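 Human umbilical vein endothelial cells co-cultured with PBMC, LPS-stimulated; secreted MCP-1 measured by ELISA 24 h after compound addition. Bidirectional curve fitting against DMSO baseline; SRB total-protein staining in parallel cultures for cytotoxicity.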

[18] = BSK_LPS_PGE2: BioMAP Diversity Plus: LPS Assay for Prostaglandin E2 (PGE2) Biomarker Activity (AID 2283082); conditions: primary human HUVEC with PBMC; actives raise or lower the signal
Method in brief: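 PGE2 release measured by ELISA in an LPS-activated co-culture of human umbilical vein endothelial cells and peripheral blood mononuclear cells, read at 24 h post-dosing. DMSO served as baseline for bidirectional curve fitting.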

[19] = read-out: Macrophage colony-stimulating factor (MCSF), CSF1 (gene 1435); experiment: BSK_LPS_MCSF: BioMAP Diversity Plus: LPS Assay for Macrophage colony-stimulating factor (MCSF) Biomarker Activity (AID 2283083); conditions: primary human HUVEC with PBMC; actives raise or lower the signal
Method in brief: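 HUVEC–PBMC co-culture, M-CSF measured by ELISA 24 h after chemical dosing. Fitted in both directions relative to DMSO as negative control; overt cytotoxicity assessed by SRB total-protein staining in parallel cultures.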

[20] = BSK_KF3CT_SRB: Viability Assessment in the BioMAP Diversity Plus: KF3CT Assay (AID 2283069); conditions: primary human keratinocytes with fibroblasts
Method in brief: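 SRB read-out at 560 nm (0.1% stain, TCA-fixed cells) gauges overt cytotoxicity in a human skin keratinocyte–fibroblast co-culture 24 h post-dosing. Signal change was fitted bidirectionally relative to DMSO control.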

Chain of E-selectin (Homo sapiens) (P16581 whole entry, looked up): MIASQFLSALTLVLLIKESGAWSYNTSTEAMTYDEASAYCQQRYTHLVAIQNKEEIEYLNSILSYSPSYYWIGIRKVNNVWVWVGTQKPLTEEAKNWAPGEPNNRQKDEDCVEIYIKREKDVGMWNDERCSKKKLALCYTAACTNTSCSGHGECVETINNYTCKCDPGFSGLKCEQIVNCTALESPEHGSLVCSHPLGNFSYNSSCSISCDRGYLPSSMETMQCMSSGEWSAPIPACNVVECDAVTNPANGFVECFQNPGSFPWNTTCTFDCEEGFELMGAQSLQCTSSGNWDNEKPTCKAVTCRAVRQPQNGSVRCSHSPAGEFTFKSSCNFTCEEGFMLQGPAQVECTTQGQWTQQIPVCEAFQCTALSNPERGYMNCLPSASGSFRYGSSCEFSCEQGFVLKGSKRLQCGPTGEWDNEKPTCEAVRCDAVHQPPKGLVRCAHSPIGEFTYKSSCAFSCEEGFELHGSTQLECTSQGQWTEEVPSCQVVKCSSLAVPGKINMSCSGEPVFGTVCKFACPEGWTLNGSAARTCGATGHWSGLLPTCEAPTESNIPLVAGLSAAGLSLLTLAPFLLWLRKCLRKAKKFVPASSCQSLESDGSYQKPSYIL

## O=P(Oc1ccccc1)(Oc1ccccc1)Oc1ccccc1
[1]
  outcome: inactive
[2]
  outcome: inactive
[3]
  AC50: 20 µM (active)
[4]
  outcome: inactive
[5]
  outcome: inactive
[6]
  outcome: inactive
[7]
  outcome: inactive
[8]
  outcome: inactive
[9]
  outcome: inactive
[10]
  outcome: inactive
[11]
  outcome: inactive
[12]
  AC50: 23.6 µM (active)
[13]
  outcome: inactive
[14]
  AC50: 30.6 µM (active)
[15]
  AC50: 30.6 µM (active)
[16]
  outcome: inactive
[17]
  AC50: 30 µM (active)
[18]
  outcome: inactive
[19]
  AC50: 32.1 µM (active)

## c1ccc(OP(Oc2ccccc2)Oc2ccccc2)cc1
[1]
  outcome: inactive
[2]
  outcome: inactive
[3]
  outcome: inactive
[4]
  outcome: inactive
[5]
  outcome: inactive
[6]
  outcome: inactive
[7]
  outcome: inactive
[8]
  outcome: inactive
[9]
  outcome: inactive
[10]
  outcome: inactive
[11]
  outcome: inactive
[12]
  outcome: inactive
[13]
  outcome: inactive
[14]
  outcome: inactive
[15]
  outcome: inactive
[16]
  outcome: inactive
[17]
  outcome: inactive
[18]
  outcome: inactive
[19]
  outcome: inactive

## CCOP(=S)(S)OCC
[1]
  outcome: inactive
[2]
  outcome: inactive
[3]
  outcome: inactive
[4]
  outcome: inactive
[5]
  outcome: inactive
[20]
  outcome: inactive
[6]
  outcome: inactive
[7]
  outcome: inactive
[8]
  outcome: inactive
[9]
  outcome: inactive
[10]
  outcome: inactive
[11]
  outcome: inactive
[12]
  outcome: inactive
[13]
  outcome: inactive
[14]
  outcome: inactive
[15]
  outcome: inactive
[16]
  AC50: 36.6 µM (active)
[17]
  outcome: inactive
[18]
  outcome: inactive
[19]
  outcome: inactive
